EPAC2 ag: activates human EPAC2 exchange factor; actives 0.079% (n = 360,000); Potency, µM (doses to about 154 µM), hits mostly activators; EPAC2 activation, biochemical qHTS; response scale: 100% = 6.5 mM cAMP response; note: nearly all actives have a fitted effect of over 50% in size
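Readout is BODIPY fluorescence (480 nm excitation, 540 nm emission), which falls as labeled GDP is exchanged off Rap1B. EPAC2 at 100 nM acted on 250 nM RAP1B-BODIPY-GDP with 50 uM GDP present.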
EPAC1 agonist: EPAC1 (human) agonism; EPAC1 agonist qHTS, biochemical assay; response scale: 100% = response to 6.5 mM cAMP; Potency, µM (series often up to 154 µM), actives largely listed as activators; actives 0.073% (n = 360,000); note: nearly all actives have a fitted effect of over 60% in size
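Compounds were pinned as a concentration titration into mixtures of EPAC1 (100 nM), BODIPY-GDP-loaded Rap1B (250 nM) and GDP (50 uM). After 5 min at room temperature, fluorescence was followed for 30 min; activity was scaled to 6.5 mM cAMP.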
USP1 inh: blocks the human USP1/UAF1 deubiquitinase complex; recombinant USP1/UAF1, Ub-Rhodamine cleavage fluorescence; Potency, µM (titrated, usually from 57.1 µM), most hits filed as inhibitors; actives 0.23% (n = 390,000); O94782; AID 743255; note: nearly all actives have a fitted effect of over 60% in size
Target sequence (O94782 whole entry, looked up): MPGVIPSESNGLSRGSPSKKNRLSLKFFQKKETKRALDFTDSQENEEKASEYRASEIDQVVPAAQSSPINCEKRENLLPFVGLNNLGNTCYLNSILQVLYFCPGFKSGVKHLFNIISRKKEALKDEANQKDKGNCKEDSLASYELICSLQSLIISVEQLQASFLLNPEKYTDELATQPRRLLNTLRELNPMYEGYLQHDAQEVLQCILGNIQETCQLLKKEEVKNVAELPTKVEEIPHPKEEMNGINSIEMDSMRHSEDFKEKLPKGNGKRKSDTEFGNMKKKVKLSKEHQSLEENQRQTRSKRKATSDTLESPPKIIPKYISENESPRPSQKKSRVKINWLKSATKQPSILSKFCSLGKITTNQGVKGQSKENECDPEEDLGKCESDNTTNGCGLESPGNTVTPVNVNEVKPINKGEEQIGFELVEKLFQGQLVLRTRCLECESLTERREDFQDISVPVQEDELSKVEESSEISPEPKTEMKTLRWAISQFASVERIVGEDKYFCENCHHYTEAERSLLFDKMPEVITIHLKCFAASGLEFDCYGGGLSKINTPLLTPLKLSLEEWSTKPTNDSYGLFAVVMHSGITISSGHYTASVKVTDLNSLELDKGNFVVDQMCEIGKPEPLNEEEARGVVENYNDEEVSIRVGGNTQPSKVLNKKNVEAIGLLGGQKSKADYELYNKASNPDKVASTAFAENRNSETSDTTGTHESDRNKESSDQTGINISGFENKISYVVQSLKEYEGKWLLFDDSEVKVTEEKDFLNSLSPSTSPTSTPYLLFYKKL
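1 nM enzyme complex + cpd, 15 min RT; start with Ub-Rho 150nM final; kinetic fluorescence ex 480/em 540, 6 reads q60 s. Buffer 50mM HEPES pH 7.8, 0.5mM EDTA, 0.1 mg/ml BSA, 1mM TCEP, 0.01% Tween-20.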
EPAC1 antag: EPAC1 (human) antagonism. EPAC1 GEF assay, Rap1b-BODIPY-GDP exchange fluorescence. Potency, µM (top dose mostly 115 µM), usual class: inhibitors. actives 0.14% (n = 360,000). AID 720709; note: nearly all actives have a fitted effect of over 50% in size
EPAC2 antag: blocks human EPAC2 exchange factor | actives 0.18% (n = 360,000) | Q8WZA2 | AID 720708 | EPAC2 GEF exchange of Rap1B-BODIPY-GDP, fluorescence | Potency, µM (series often up to 114 µM), actives largely listed as inhibitors; note: nearly all actives have a fitted effect of over 45% in size
Numbers stand for hits; – = inactive; ? = inconclusive; · = no result given. A selection: hits, their analogues and other compounds. The true share with any hit is near 0.44%. Calls come from the whole dose curve; as a rule, active = well fitted curve in the direction sought with a large enough effect; inconclusive = small, poorly fitted or top-dose-only effect, or another doubt; inactive = no such curve, though single readings can be large; an effect the other way counts as inactive or inconclusive.

SMILES	EPAC2 ag	EPAC1 agonist	USP1 inh	EPAC1 antag	EPAC2 antag
Cc1ccccc1N(C(=O)c1snc(C(N)=O)c1N)C(C(=O)NCC1CCCO1)c1ccc(F)cc1 (stereo not drawn)	–	–	–	–	–
COc1ccccc1NC(=S)NC1CCCCCC1	–	–	–	–	–
CCOc1ccc2c(ccc(/C=C/c3cc(C)c4cccnc4c3O)[n+]2C)c1	?	63µM	–	35µM	40µM
Cc1ccc(S(=O)(=O)/N=C2\C=C(Nc3cccc(C(=O)O)c3)C(=O)c3ccccc32)cc1	–	–	14µM	–	?
Cc1ccc(S(=O)(=O)Nc2ccc(N=Nc3ccc(O)cc3)cc2)cc1	–	–	–	–	–
COC(=O)c1ccc(OC)c(-c2c(OC)cc(OC)cc2OC)c1	–	–	–	–	–
Cc1cccn2c(=O)c(C(=O)NCCc3ccccc3)c(O)nc12	·	·	–	·	·
O=C(O)c1ccc(COc2ccccc2/C=C2\NC(=O)N(Cc3ccccc3F)C2=O)cc1	–	–	–	–	–
CCOC(=O)C1=C(c2ccccc2)N=c2s/c(=C\c3ccc(O)cc3)c(=O)n2C1c1cccs1 (stereo not drawn)	–	–	28µM	–	–
O=C(C=Cc1ccccc1)c1c[nH]c2ccccc2c1=O	–	–	–	79µM	–
O=C1NC(=S)S/C1=C\c1coc2ccc(O)cc2c1=O	–	–	–	56µM	35µM
CC1CCCCC1NC(=O)COC(=O)c1c2c(nc3ccccc13)/C(=C\c1ccco1)CC2 (stereo not drawn)	–	–	?	35µM	–
CC(=O)Nc1scc(-c2ccccc2)[n+]1-c1ccc(C)cc1	–	–	–	–	32µM
COc1ccccc1/C=C(/C(=O)OCC(=O)Nc1ccc(N(C)C)cc1)c1ccccc1	–	–	–	–	50µM
CCOC(=O)C1CCN(C(=O)CN2C(=O)COc3ccc(C(C)(C)C)cc32)CC1	–	–	–	–	–
O=C(Nc1ccc2oc(Cc3ccc(Cl)cc3)nc2c1)c1cccnc1	–	–	–	–	–
Brc1cc2c(cc1CSc1ncccn1)OCO2	–	–	?	–	35µM
O=C1C2C3CC(C2C(=O)N1c1cccc(Cl)c1)[C@H](O)C3O (stereo partly drawn)	–	–	–	–	–
O=C(O)Cc1ccc(C(=O)c2ccc(Cl)cc2Cl)s1	–	–	–	–	35µM
COc1ccc(NC(=O)CSc2nc3nc(-c4cccs4)cc(C(F)(F)F)c3c(=O)[nH]2)c(OC)c1	–	–	–	32µM	–
COc1ccc(-c2ccc(N)cn2)cn1	–	–	–	–	–
Cc1c(Cl)cccc1NC(=O)CSc1ncnc2c1sc1ccccc12	·	·	–	·	·
CCc1nn(CC(=O)NCCc2ccc(Cl)cc2)c(=O)c2cc3ccccc3n12	·	·	–	·	·
CCCCCN1C=CC=C/C1=C\C=C(C#N)C#N	–	–	–	–	–
CCCN1C=CC(=CC=C(C#N)C#N)C=C1	–	–	22µM	–	–
SMILES	EPAC2 ag	EPAC1 agonist	USP1 inh	EPAC1 antag	EPAC2 antag
Cc1cc(-n2ccnc(NCCc3ccc(S(N)(=O)=O)cc3)c2=O)ccc1Br	·	·	–	·	·
O=C(c1ccccc1)[C@@H]1[C@@H](C(=O)c2ccc(F)cc2)[C@@]2(C(=O)Nc3ccccc32)[C@H]2c3ccccc3C=CN12	–	–	28µM	–	–
Cc1ccc(S(=O)(=O)N2[C@@H](c3ccc(Cl)cc3)C(C(=O)O)=CC[C@H]2c2ccc(Cl)c(Cl)c2)cc1	–	–	–	?	?
Oc1ccc(/C=N/Nc2ncnc3nc[nH]c23)cc1	–	–	–	–	18µM
O=c1c2ccccc2nc(/C=C/c2cccnc2)n1CCc1ccccc1	–	–	–	79µM	–
COc1ccc(NC(=O)CSc2ccc3c4c(cccc24)C(=O)c2ccccc2-3)cc1	–	–	25µM	–	–
O=Cc1ccc(C(=O)OCC(=O)Nc2ccc(F)cc2F)cc1	–	–	–	–	–
COc1ccc(-n2c(O)c(/C=N/NS(=O)(=O)c3ccc(C)c([N+](=O)[O-])c3)c3ccccc3c2=O)cc1OC	–	–	25.1µM	–	–
COc1ccc(S(=O)(=O)Nc2ccc(Cc3ccncc3)cc2)cc1C	–	–	–	–	?
Cc1ccc(S(=O)(=O)N2C(c3ccc(Cl)c(Cl)c3)CC=C(C(=O)O)C2c2ccc(Cl)cc2)cc1 (stereo not drawn)	–	–	·	–	63.1µM
Nc1c(C(=O)NC2CC2)sc2nc3c(c(-c4ccco4)c12)CC/C3=C/c1ccco1	–	–	28µM	?	–
O=[N+]([O-])CC(c1ccc(F)cc1)c1c[nH]c2ccccc12 (stereo not drawn)	–	–	–	–	?
O=C(O)CN1C(=O)/C(=C\c2cccc(OCc3ccccc3F)c2)SC1=S	–	–	–	?	89µM
O=C(Cc1c(Cl)cccc1Cl)N/N=C/c1cccnc1	–	–	–	–	–
O=C1CC(N2CCN(S(=O)(=O)c3ccccc3F)CC2)C(=O)N1c1ccc(F)cc1F (stereo not drawn)	–	–	–	–	–
CCn1cc(C(=O)OCC(=O)Nc2cc(Cl)ccc2OC)c(=O)c2ccc(C)nc21	·	·	–	·	·
COc1ccc(/C(O)=C/c2nc3ccccc3n(-c3ccccc3)c2=O)cc1	89.1µM	–	?	–	–
COc1ccccc1CNS(=O)(=O)c1cc(CN2C(=O)c3cccnc3C2=O)ccc1OC	–	–	–	–	–
CC(=O)C[C@H](O)CC(=O)[C@@H]1OC(=O)CCCCCc2ccccc21	–	–	–	–	–
CCN(CC(=O)Nc1ccc(OC)cc1)C(=O)c1cc(S(=O)(=O)N(C)C)ccc1N1CCCC1	–	–	–	–	–
